The source of these data is PubChem BioAssay.

Molecules are shown by their SMILES. Calls of active or inactive are those of the source. Unless noted, the rule behind the calls is not given here.

Assay [1] deals with Wnt5a (protein binding on small-molecule microarray). Description: small molecules binding Wnt5a protein – biophysical, small-molecule microarray, 635/667 nm fluorescence, primary screen (AID 1142).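 Note: fluorescence read at 667 nm with signal to noise per printed feature.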 Particulars: 635 nm fluorescence, higher = more signal.
Assay [2] can be described thus: ATP-based viability of Huh7 replicon cells – cell-based, CellTiter-Glo luminescence, basal, 48 h, cytotoxicity control for HCV replication inhibitor project, primary screen (AID 1143).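 Note: Huh7 hepatoma cells carrying a hepatitis C replication reporter with no stimulus; test concentration not given here.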 Conditions: higher = more signal, called active from +8 up or from −8 down.
The nature of assay [3]: Pseudomonas biofilm growth suppression – PAO1 strain, BacTiter-Glo luminescence, LB-PBS, primary screen (AID 1144). Particulars: P. aeruginosa PAO1 biofilm, 12 h, higher = more signal.
The nature of assay [4]: basal CRE-LacZ reporter activity in PC12 – cell-based, unstimulated, primary screen (AID 1145). Particulars: no forskolin, luminescence, 4.5 h, higher = more signal, called active from +8 up or from −8 down.
Assay [5] can be described thus: forskolin-driven CRE-LacZ activity in PC12 – cell-based, CRE-LacZ reporter, forskolin-stimulated, primary screen (AID 1146).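 Note: PC12 cells with 6xCRE LacZ reporter stimulated by forskolin 10 µM; beta-galactosidase reporter signal reflecting CREB driven transcription.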 Conditions: luminescence, 4.5 h, higher = more signal, called active from +8 up or from −8 down.
The target in assay [6] is Streptavidin (Streptomyces avidinii) (UniProt P22629). Description: compounds binding control protein streptavidin – biophysical, small-molecule microarray, 635/667 nm fluorescence, artefact control for SMM compound annotation, primary screen (AID 1147).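 Note: signal reflects streptavidin binding to arrayed compounds as a control protein.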 Particulars: higher = more signal.
A short description of assay [7]: probe aInhba binding on compound microarray – biochemical, small-molecule microarray, 635/667 nm fluorescence, primary screen (AID 1148).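 Note: score merges 667nm spot fluorescence with signal-to-noise for antibody binding to printed compounds.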 Particulars: higher = more signal.
For assay [8], the target named is Torsin-1A (Homo sapiens) (UniProt O14656). Description: TOR1A wild-type binding on microarray – cell lysate, small-molecule microarray, lysate, 635/667 nm, primary screen (AID 1149). Particulars: COS7 hTOR1A-WT lysate, 635 nm fluorescence, higher = more signal.
Assay [9] has the same target. The assay can be described thus: torsin A mutant lysate binding on microarrays – cell lysate, small-molecule microarray, COS7 lysate, 635/667 nm fluorescence, primary screen (AID 1150).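 Note: score pools 667 nm emission and signal to noise measuring lysate protein binding.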 Particulars: COS7 hTOR1A mutant lysate, 635 nm fluorescence, higher = more signal.
Assay [10] concerns Sonic hedgehog protein (Shh). Description: Sonic hedgehog microarray binding compounds – biochemical, small-molecule microarray, 635/667 nm fluorescence, primary screen (AID 1151).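 Note: Shh protein binding to compounds spotted on small-molecule microarray slides; score combines spot fluorescence intensity with signal-to-noise across triplicate slides.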 Conditions: 635 nm fluorescence, higher = more signal.
The nature of assay [11]: optical density shifts of acrAB sulA E. coli – strain DRC41, OD650, 48 h, E. coli filamentation inducer project, primary screen (AID 1152).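 Note: E. coli MC1000 strain DRC41 lacking acrAB efflux pump and sulA.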 Particulars: higher = more signal, called active from +8 up or from −8 down.
Assay [12] can be described thus: probe aLefty1 binding on compound microarray – biochemical, small-molecule microarray, 635/667 nm fluorescence, primary screen (AID 1153).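 Note: score merges spot fluorescence with signal-to-noise ratio from the scanned slide images.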 Conditions: higher = more signal.
Assay [13] is described as follows: plasmodial surface anion channel blockers, osmotic lysis – cell-based, P. falciparum Indochina, OD700, 1 h, primary screen (AID 1154). Particulars: P. falciparum Indochina infected RBC osmotic lysis, higher = more signal, called active from +8 up or from −8 down.
Assay [14] is described as follows: plasmodial surface anion channel blockers, osmotic lysis – cell-based, P. falciparum Indochina, OD700, 2 h, primary screen (AID 1155).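 Note: lysis reports solute entry through the parasite surface anion channel PSAC.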 Conditions: P. falciparum Indochina infected erythrocytes, higher = more signal, called active from +8 up or from −8 down.
Assay [15] in a line: changes in parasitized red cell lysis, either direction – P. falciparum Indochina, OD700, 3 h, PSAC antagonist project, primary screen (AID 1156). Particulars: P. falciparum-infected erythrocytes, osmotic lysis, higher = more signal, called active from +8 up or from −8 down.
A short description of assay [16]: plasmodial surface anion channel blockers, osmotic lysis – cell-based, P. falciparum Indochina, OD700, 18 h, primary screen (AID 1157). Conditions: P. falciparum Indochina infected erythrocytes, osmotic lysis OD700, 18 h; higher = more signal, called active from +8 up or from −8 down.
Assay [17] is described as follows: S6 kinase pathway phospho-S6 level changes – cell-based, A549, cytoblot, luminescence, serum-stimulated, primary screen (AID 1158).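 Note: serum-stimulated A549 lung adenocarcinoma cells; signal is phosphorylated S6 detected by cytoblot immunostaining with HRP secondary.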 Particulars: 5 h, higher = more signal.
Assay [18] has as its target NADPH oxidase 2 (Homo sapiens) (UniProt P04839). Description: compounds shifting NOX2 Amplex Red fluorescence – cell-based, HEK293-NOX2, PMA-stimulated, NOX inhibitor project, primary screen (AID 1159). Note: test concentration not given here. Conditions: 45 min, higher = more signal, called active from +8 up or from −8 down.
Assay [19] has as its target NADPH oxidase 4 (Homo sapiens) (UniProt Q9NPH5). Description: compounds shifting NOX4 Amplex Red fluorescence – cell-based, HEK293-NOX4, tetracycline-induced, NOX inhibitor project, primary screen (AID 1160). Particulars: HEK293-NOX4, Amplex Red H2O2 fluorescence, 45 min; higher = more signal, called active from +8 up or from −8 down.
The target of assay [20] is NADPH oxidase 5 (Homo sapiens) (UniProt Q96PH1). Description: compounds shifting NOX5 Amplex Red fluorescence – cell-based, HEK293-NOX5, NOX inhibitor project, primary screen (AID 1161). Conditions: HEK293-NOX5, ionomycin, 45 min, higher = more signal.
Chain of NADPH oxidase 5 (Homo sapiens) (Q96PH1 whole entry, looked up): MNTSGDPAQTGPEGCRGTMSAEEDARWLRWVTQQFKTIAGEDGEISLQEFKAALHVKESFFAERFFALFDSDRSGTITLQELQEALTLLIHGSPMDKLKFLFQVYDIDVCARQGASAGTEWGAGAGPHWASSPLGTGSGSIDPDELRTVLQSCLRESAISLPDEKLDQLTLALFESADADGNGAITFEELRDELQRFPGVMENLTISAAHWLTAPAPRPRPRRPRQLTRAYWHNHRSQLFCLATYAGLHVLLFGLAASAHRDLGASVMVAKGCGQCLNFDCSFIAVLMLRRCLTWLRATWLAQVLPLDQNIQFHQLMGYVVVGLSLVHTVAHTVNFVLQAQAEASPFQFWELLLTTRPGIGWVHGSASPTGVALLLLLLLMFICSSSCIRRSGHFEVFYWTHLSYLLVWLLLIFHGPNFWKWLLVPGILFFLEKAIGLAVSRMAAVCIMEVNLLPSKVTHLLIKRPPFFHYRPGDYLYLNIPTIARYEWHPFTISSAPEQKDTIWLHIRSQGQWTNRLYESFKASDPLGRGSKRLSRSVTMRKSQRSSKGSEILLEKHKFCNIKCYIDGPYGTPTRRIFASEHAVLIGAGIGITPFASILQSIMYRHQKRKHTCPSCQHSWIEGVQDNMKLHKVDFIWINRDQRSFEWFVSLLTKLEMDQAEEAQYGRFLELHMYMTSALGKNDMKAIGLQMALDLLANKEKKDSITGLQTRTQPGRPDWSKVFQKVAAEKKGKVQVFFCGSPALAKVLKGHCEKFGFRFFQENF

Chain of Streptavidin (Streptomyces avidinii) (P22629 whole entry, looked up): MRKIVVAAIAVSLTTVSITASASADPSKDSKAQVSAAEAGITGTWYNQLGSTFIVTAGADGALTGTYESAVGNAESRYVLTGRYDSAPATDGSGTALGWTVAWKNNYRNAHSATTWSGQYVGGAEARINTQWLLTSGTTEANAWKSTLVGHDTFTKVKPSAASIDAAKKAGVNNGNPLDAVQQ
Chain of Torsin-1A (Homo sapiens) (O14656 whole entry, looked up): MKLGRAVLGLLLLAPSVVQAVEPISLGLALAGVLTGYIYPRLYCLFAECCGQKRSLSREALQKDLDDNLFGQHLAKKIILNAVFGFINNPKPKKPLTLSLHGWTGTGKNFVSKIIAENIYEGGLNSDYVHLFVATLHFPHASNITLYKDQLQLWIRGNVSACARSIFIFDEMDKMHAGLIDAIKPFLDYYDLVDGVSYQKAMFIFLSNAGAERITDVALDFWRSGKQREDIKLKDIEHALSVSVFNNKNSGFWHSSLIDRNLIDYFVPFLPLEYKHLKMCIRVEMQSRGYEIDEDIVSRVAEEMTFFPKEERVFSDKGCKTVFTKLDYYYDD
Chain of NADPH oxidase 2 (Homo sapiens) (P04839 whole entry, looked up): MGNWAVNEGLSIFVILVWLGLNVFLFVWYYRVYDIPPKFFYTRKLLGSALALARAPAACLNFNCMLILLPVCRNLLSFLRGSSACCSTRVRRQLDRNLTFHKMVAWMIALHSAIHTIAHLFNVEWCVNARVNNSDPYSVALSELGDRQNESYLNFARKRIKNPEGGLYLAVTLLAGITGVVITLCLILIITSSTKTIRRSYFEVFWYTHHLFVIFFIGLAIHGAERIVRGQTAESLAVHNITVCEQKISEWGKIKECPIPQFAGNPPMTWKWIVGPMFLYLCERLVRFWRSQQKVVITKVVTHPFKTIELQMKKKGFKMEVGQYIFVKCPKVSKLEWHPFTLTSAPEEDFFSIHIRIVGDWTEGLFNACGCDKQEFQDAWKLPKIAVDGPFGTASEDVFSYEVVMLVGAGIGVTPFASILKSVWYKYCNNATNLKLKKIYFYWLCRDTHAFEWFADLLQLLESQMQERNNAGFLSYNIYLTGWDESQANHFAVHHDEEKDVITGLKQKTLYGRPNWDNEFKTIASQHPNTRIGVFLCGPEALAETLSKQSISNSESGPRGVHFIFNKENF
Chain of NADPH oxidase 4 (Homo sapiens) (Q9NPH5 whole entry, looked up): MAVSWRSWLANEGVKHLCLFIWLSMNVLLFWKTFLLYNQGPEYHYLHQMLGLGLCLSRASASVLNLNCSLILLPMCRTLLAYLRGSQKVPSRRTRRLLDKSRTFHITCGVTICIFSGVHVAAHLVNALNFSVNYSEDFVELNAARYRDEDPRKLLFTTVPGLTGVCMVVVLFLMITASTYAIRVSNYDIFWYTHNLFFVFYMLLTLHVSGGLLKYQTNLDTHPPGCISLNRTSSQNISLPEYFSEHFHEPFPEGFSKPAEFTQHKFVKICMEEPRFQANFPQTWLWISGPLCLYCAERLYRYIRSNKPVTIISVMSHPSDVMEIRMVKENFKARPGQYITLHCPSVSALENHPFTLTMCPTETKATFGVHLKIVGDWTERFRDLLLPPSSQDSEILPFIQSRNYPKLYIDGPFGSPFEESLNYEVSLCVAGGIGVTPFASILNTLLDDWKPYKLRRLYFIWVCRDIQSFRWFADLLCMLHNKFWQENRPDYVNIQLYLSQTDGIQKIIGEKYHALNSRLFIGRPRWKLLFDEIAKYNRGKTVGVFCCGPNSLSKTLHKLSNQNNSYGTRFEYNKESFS

Take `CCOC(=O)CCN1C(=O)[C@H]2[C@H]3[C@H](O)[C@H](O)CC(=NNC(=O)OCc4ccc(OC)cc4)[C@H]3CC[C@H]2C1=O`: the composite z-score in [1] is -0.169; in [6], -0.0807; in assay [7], -0.257; in the assay with Torsin-1A (Homo sapiens) [8], 0.306; with Torsin-1A (Homo sapiens) [9], 0.111; in [10], 0.236. Also, the composite z-score in assay [12] was -0.0109. Moreover, the z-score was -0.401 (inactive) in assay [2]; 0.136 (inactive) in [3]; 0.523 (inactive) in assay [4]; -0.139 (inactive) in assay [5]; -0.448 (inactive) in assay [11]; 0.519 (inactive) in [13]. The z-score was -0.0212 (inactive) in assay [14]; 0.0927 (inactive) in assay [15]; 0.0103 (inactive) in assay [16]; -0.528 in assay [17]; 1.67 (inactive) in assay [18]; 0.619 (inactive) in assay [19]. The z-score in [20] worked out at 0.937.
Consider `COc1ccc(COC(=O)NN=C2C[C@@H](O)[C@@H](O)[C@@H]3[C@@H]4C(=O)N(Cc5ccc6c(c5)OCO6)C(=O)[C@@H]4CC[C@H]23)cc1`, for which the composite z-score in [1] was -0.343; in [6], 0.61; in [7], 0.0018; with Torsin-1A (Homo sapiens) [8], -0.878; with Torsin-1A (Homo sapiens) [9], -0.647; in assay [10] it was -1.32. In assay [12], this compound yielded a composite z-score of 0.781. The z-score was 0.0813 (inactive) in [2]; 0.939 (inactive) in assay [3]; 0.96 (inactive) in [4]; 0.0695 (inactive) in assay [5]; 0.701 (inactive) in assay [11]; 15.7 (active) in assay [13]. For the same compound, the z-score is 2.17 (inactive) in [14]; 0.18 (inactive) in assay [15]; 0.845 (inactive) in assay [16]; 0.767 in assay [17]; -0.657 (inactive) in assay [18]; 0.186 (inactive) in assay [19]. For the same compound, the z-score in [20] was determined as 0.138.
Turning to `C[C@@H]1CC[C@@H](C(=O)O)N[C@H]1c1cccc(N2CCOCC2)c1`, the composite z-score in assay [1] was -0.0449; in assay [6], 0.032; in assay [7], -0.273; with Torsin-1A (Homo sapiens) [8], 0.482; in the assay with Torsin-1A (Homo sapiens) [9], 0.944; in assay [10], 0.908. For the same compound, the composite z-score in assay [12] is -0.0984. The z-score in assay [2] was -0.538 (inactive); in assay [3], -1.08 (inactive); in [4], -0.974 (inactive); in assay [5], -1.29 (inactive); in assay [11], 0.563 (inactive); in assay [13], -0.0136 (inactive). In addition, the z-score is 0.18 (inactive) in assay [14]; 0.468 (inactive) in [15]; 0.247 (inactive) in assay [16]; 0.778 in [17]; -0.438 (inactive) in assay [18]; 0.65 (inactive) in assay [19]. Moreover, the z-score in [20] is 0.252.
For the compound `COC(=O)[C@H](C)NC(=O)CCC1CC(OC(=O)NCCc2ccc(F)cc2)CC2(CCCC(COC(=O)NCc3ccccc3)O2)O1` (stereo not given in full), the composite z-score in assay [1] is 0.101; in assay [6], 0.848; in [7], -0.0209; with Torsin-1A (Homo sapiens) [8], 0.257; in the assay with Torsin-1A (Homo sapiens) [9], 0.477; in [10], 1.25. Moreover, in assay [12], the composite z-score turned out to be 0.0367. Further, the z-score in assay [2] was -0.455 (inactive); in assay [3], -0.035 (inactive); in assay [4], 0.199 (inactive); in assay [5], 0.833 (inactive); in assay [11], -1.03 (inactive); in assay [13] it was -0.622 (inactive). In addition, the z-score was -0.694 (inactive) in [14]; -0.384 (inactive) in assay [15]; -0.268 (inactive) in assay [16]; 0.788 in assay [17]; 0.0624 (inactive) in assay [18]; -0.0206 (inactive) in assay [19]. Besides, the z-score in assay [20] came out at 0.519.
Regarding `CO[C@@H]1COC(=O)[C@@H]2CCCN2C(=O)[C@@H](C)COC(=O)CCC[C@H]1C`, the composite z-score in [1] is -0.0105; in assay [6], 1.21; in assay [7], -0.153; with Torsin-1A (Homo sapiens) [8], 1.21; with Torsin-1A (Homo sapiens) [9], 0.241; in assay [10], 1.18. In [12], this compound had a composite z-score of -0.241. In addition, the z-score is -0.848 (inactive) in assay [2]; -0.506 (inactive) in [3]; 0.355 (inactive) in assay [4]; -0.269 (inactive) in assay [5]; -0.476 (inactive) in [11]; -0.238 (inactive) in assay [13]. The z-score in assay [14] is -1.48 (inactive); in assay [15] it was -0.0716 (inactive); in assay [16], -2.21 (inactive); in assay [17] it was 2.43; in assay [18] it was -0.634 (inactive); in [19] it was 0.0989 (inactive). In assay [20], the z-score is 0.43.
For `COC(=O)CC=C[C@@H](C)[C@@H](C=NOC[C@@H](O)[C@H]1O[C@@H]2OC(C)(C)O[C@@H]2[C@H]1O)OC`, the composite z-score in [1] is 0.183; in [6], 0.271; in assay [7], -0.149; with Torsin-1A (Homo sapiens) [8], -0.104; with Torsin-1A (Homo sapiens) [9], 0.162; in assay [10], 0.867. In assay [12], this compound gave a composite z-score of -0.0603. In addition, the z-score in assay [2] was 0.559 (inactive); in assay [3], 0.601 (inactive); in assay [4], -0.0545 (inactive); in assay [5], 0.0127 (inactive); in assay [11], 0.29 (inactive); in assay [13] it was 0.332 (inactive). Also, the z-score in [14] is 0.453 (inactive); in assay [15] it was 0.141 (inactive); in assay [16] it was 0.443 (inactive); in assay [17], -0.332; in assay [18], 0.144 (inactive); in [19], -0.51 (inactive). In assay [20], the z-score was determined as 0.15.
For the compound `O=C1[C@H]2[C@H]3[C@H](O)[C@H](O)CC(=NOC[C@@H](O)COCc4ccco4)[C@@H]3CC[C@H]2C(=O)N1Cc1ccccc1`, the composite z-score in assay [1] was -0.0051; in assay [6], -0.153; in assay [7] it was -0.186; with Torsin-1A (Homo sapiens) [8] it was 3.04; with Torsin-1A (Homo sapiens) [9], 1.92; in assay [10], 0.399. Further, the composite z-score in assay [12] was determined as 0.185. Besides, the z-score is -1.65 (inactive) in assay [2]; 0.969 (inactive) in assay [3]; -0.294 (inactive) in [4]; 0.183 (inactive) in assay [5]; 0.119 (inactive) in [11]; 28.6 (active) in assay [13]. In addition, the z-score is 4.72 (inactive) in assay [14]; 0.618 (inactive) in assay [15]; 1.21 (inactive) in assay [16]; -0.585 in [17]; -1.69 (inactive) in [18]; -0.3 (inactive) in [19]. Also, the z-score in assay [20] was -0.858.
Turning to `CC(CCN1CCCCc2nc(C)c(C)cc21)=NO[C@H](C)c1cn([C@@H]2COC[C@H]2O)nn1`, the composite z-score is 0.229 in assay [1]; 1.12 in assay [6]; -0.0701 in [7]; 2.71 with Torsin-1A (Homo sapiens) [8]; 2.5 in the assay with Torsin-1A (Homo sapiens) [9]; 2.01 in assay [10]. In [12], this compound gave a composite z-score of -0.0088. Also, the z-score in [2] was -0.216 (inactive); in [3] it was 0.184 (inactive); in [4] it was -0.482 (inactive); in assay [5] it was -0.445 (inactive); in [11], 0.431 (inactive); in assay [13], 0.682 (inactive). Also, the z-score in assay [14] is 0.406 (inactive); in assay [15], 0.116 (inactive); in assay [16] it was 0.342 (inactive); in assay [17] it was -0.363; in assay [18], -0.526 (inactive); in [19], 0.167 (inactive). In addition, the z-score in assay [20] was -0.376.
